High-throughput results: PubChem BioAssay, Broad Institute
ID4 binder: binders of human ID4 protein, primary screen, biochemical, small molecule microarray, single point; AID 624137, 2012; Flag-ID4 binding, fluorescence F/B; 31,000 compounds, 1.2% hits; DNA-binding protein inhibitor ID-4 (Homo sapiens), P47928; calls only; call rule not given here;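 further: a binder raises fluorescence above local background on the spot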
STK33 inh: STK33 kinase inhibitors, primary screen, biochemical, luminescence, ADP-Glo, MBP substrate | Serine/threonine-protein kinase 33 (Homo sapiens), Q9BYT3 | inhibition, % at 12.5 µM | 27,000 compounds, 0.44% hits | AID 2322, 2010; in the data active means inhibition above about 20%
Target sequence (Q9BYT3 whole entry, looked up): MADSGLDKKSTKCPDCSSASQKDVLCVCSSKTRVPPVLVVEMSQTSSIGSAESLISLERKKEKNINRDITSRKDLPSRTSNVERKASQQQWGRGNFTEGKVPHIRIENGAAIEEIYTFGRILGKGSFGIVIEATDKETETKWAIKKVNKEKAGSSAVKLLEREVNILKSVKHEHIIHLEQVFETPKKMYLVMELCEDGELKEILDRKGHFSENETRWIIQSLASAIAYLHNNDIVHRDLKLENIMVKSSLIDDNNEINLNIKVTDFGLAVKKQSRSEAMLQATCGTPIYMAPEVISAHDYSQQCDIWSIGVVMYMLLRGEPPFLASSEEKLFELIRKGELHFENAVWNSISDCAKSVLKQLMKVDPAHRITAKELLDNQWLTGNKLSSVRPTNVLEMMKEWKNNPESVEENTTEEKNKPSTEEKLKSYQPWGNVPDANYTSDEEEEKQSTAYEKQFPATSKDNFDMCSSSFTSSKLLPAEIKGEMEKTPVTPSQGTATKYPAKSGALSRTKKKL
Starred values were filed as active, the others as inactive; i = inactive; · = no result shown; + = active, no number. Only some compounds are listed: those with a hit (about 1.1% of all), similar ones and a draw of the others.

SMILES	ID4 binder	STK33 inh
O=C(CSc1ccccc1C(=O)O)Nc1ccnc2ccccc12	i	2.8
CNC[C@H]1Oc2ncc(C#Cc3cccc(OC)c3)cc2C(=O)N([C@@H](C)CO)C[C@H]1C	i	·
CNC[C@@H]1OCCCC[C@H](C)Oc2ccc(NS(=O)(=O)c3cccs3)cc2C(=O)N([C@@H](C)CO)C[C@H]1C	i	·
CNC[C@H]1OCCCC[C@@H](C)Oc2ccc(NC(=O)Nc3ccc4c(c3)OCO4)cc2C(=O)N([C@@H](C)CO)C[C@H]1C	+	·
CNC[C@H]1Oc2ccc(NC(=O)c3ccncc3)cc2CC(=O)N([C@H](C)CO)C[C@@H]1C	i	·
CCOC(=O)c1ccc(NC(=O)CSc2nc3ccc(C)cc3[nH]2)cc1	i	-5.2
C[C@H](CO)N1C[C@H](C)[C@@H](CN(C)Cc2ccc(C(=O)O)cc2)Oc2ccc(NC(=O)CCCN(C)C)cc2C1=O	i	·
C[C@@H]1CN([C@H](C)CO)C(=O)c2cc(NS(=O)(=O)c3cn(C)cn3)ccc2O[C@H]1CN(C)Cc1ccccc1	i	·
C[C@@H]1CN([C@H](C)CO)C(=O)Cc2cc(NC(=O)c3ccncc3)ccc2O[C@H]1CN(C)C	·	-0.1
Cc1noc(C)c1NC(=O)N(C)C[C@H]1Oc2ccc(NC(=O)Nc3ccc(F)cc3)cc2CC(=O)N([C@H](C)CO)C[C@H]1C	+	-0.5
Cc1cc(C)nc(SCC(=O)Nc2cccc(C(=O)O)c2)n1	+	-1.5
N#Cc1c(SC2CCCC2)nsc1SC1CCCC1	·	-0.2
c1ccc2[nH]c(SCCCN3CCCCC3)nc2c1	+	·
CNC[C@H]1OCCCC[C@@H](C)Oc2ccc(NS(=O)(=O)c3cccs3)cc2C(=O)N([C@H](C)CO)C[C@H]1C	i	·
COc1ccc2c(c1)OC/C(=C\c1ccc(OC)c(O)c1)C2=O	·	11.0
Cc1nc(SCC(=O)Nc2cccc(C(=O)O)c2)[nH]c(=O)c1C	i	-0.2
O=S(=O)(NCc1ccco1)c1ccc(Oc2ccccc2)cc1	i	2.2
C[C@@H]1CN([C@H](C)CO)C(=O)c2cccc(NS(=O)(=O)c3ccc(Cl)cc3)c2O[C@H]1CN(C)C(=O)Nc1ccc(F)cc1	i	·
CSc1ccccc1NC(=O)CN(c1cccc(Cl)c1Cl)S(C)(=O)=O	i	2.9
CNC[C@H]1OCCCC[C@H](C)Oc2ccc(NS(=O)(=O)c3cccs3)cc2C(=O)N([C@@H](C)CO)C[C@@H]1C	+	·
C[C@H]1CN([C@@H](C)CO)C(=O)c2cc(NC(=O)Cc3cn(C)c4ccccc34)ccc2O[C@@H]1CN(C)S(=O)(=O)c1cccs1	·	0.8
Cc1ccc2cc(S(=O)(=O)NCCC(=O)O)ccc2c1	+	-4.4
CCOc1ccccc1C(=O)Nc1ccc(S(=O)(=O)Nc2nc(C)cc(C)n2)cc1	i	1.5
O=C(NCc1ccccc1)[C@]1(Cc2ccccc2)N=C(c2ccc(OCCCO)cc2)O[C@@H]1c1ccccc1	i	1.1
CC(C)NC(=O)Nc1ccc2c(c1)C(=O)N([C@H](C)CO)C[C@H](C)[C@@H](CN(C)C(=O)Nc1ccccc1)OCCCC[C@H](C)O2	i	·
SMILES	ID4 binder	STK33 inh
C[C@@H]1CCCCO[C@H](CN(C)C(=O)CCCN(C)C)[C@@H](C)CN([C@H](C)CO)C(=O)c2cc(NS(=O)(=O)c3ccccc3)ccc2O1	i	-3.9
COc1ccc([Si](C)(C)[C@@H]2[C@@H](CCn3cc(CCO)nn3)O[C@]3(C(=O)N(Cc4ccc(N5CCC5=O)cc4)c4ccccc43)[C@H]2C)cc1	i	22.2*
C[C@H](CO)N1C[C@H](C)[C@H](CN(C)CC2CCCCC2)Oc2ccc(NC(=O)Nc3ccc(C(F)(F)F)cc3)cc2CC1=O	·	1.1
Cc1nc2nc(NCc3cccc([N+](=O)[O-])c3)[nH]n2c(=O)c1Cc1ccccc1	i	0.7
COc1ccccc1OCC(=O)Nc1ccc(-c2nc3ccc(C)cc3[nH]2)cc1	i	17.1
C[C@H](CO)N1C[C@H](C)[C@@H](CN(C)C(=O)Nc2cccc3ccccc23)Oc2ccc(NC(=O)CCCN(C)C)cc2C1=O	+	·
C[C@H](CO)N1C[C@H](C)[C@@H](CN(C)C(=O)c2ccccc2)OCCCC[C@H](C)Oc2ccc(NS(C)(=O)=O)cc2C1=O	+	·
COc1ccc(NC(=O)Nc2cccc3c2O[C@H](CN(C)S(=O)(=O)c2ccc(Cl)cc2)[C@H](C)CN([C@@H](C)CO)C3=O)cc1	+	·
COc1cc(C(=O)NC2(C(F)(F)F)C(=O)N(Cc3ccco3)C3=C2C(=O)CC(C)(C)C3)cc(OC)c1OC (configuration not stated)	i	-3.4
CCN1CSC(=S)N(CC)C1	i	·
COc1c(O)c(O)cc2ccc3cccc(O)c3c12	·	-6.5
C[C@@H]1CN([C@@H](C)CO)C(=O)c2cc(NC(=O)CCCN(C)C)ccc2O[C@@H]1CN(C)C(=O)Nc1cccc2ccccc12	i	·
CCOc1ccccc1C(=O)Nc1ccc(S(=O)(=O)Nc2ccccn2)cc1	i	24.5*
O=C(O)c1ccc2c3c1cccc3c(=O)n1c3ccccc3nc21	·	69.8*
COc1cc(CNC23CC4CC(CC(C4)C2)C3)ccc1OCC(N)=O	+	8.7
C[C@H](CO)N1C[C@H](C)[C@@H](CN(C)C(=O)Nc2ccc3c(c2)OCO3)Oc2ccc(NC(=O)CCCN(C)C)cc2C1=O	i	·
C[C@H]1CN([C@@H](C)CO)C(=O)c2cc(C3=CCCC3)cnc2O[C@@H]1CN(C)S(C)(=O)=O	i	·
C[C@H]1CN([C@@H](C)CO)C(=O)c2cc(C3=CCCCC3)cnc2O[C@H]1CN(C)S(=O)(=O)c1cn(C)cn1	+	·
CCC(Sc1nnc(-c2ccc([N+](=O)[O-])cc2)n1C)C(=O)Nc1ccc(Cl)cc1 (configuration not stated)	i	5.6
CC(C)N(C(=O)NC(=O)c1ccc(F)cc1F)C(C)C	i	·
C[C@H]1CN([C@@H](C)CO)C(=O)Cc2cc(NC(=O)Nc3cccc4ccccc34)ccc2O[C@H]1CN(C)C	·	-1.3
COc1ccc(CCNc2nc(C)nc3c2sc2nc4c(cc23)COC(C)(C)C4)cc1OC	i	-1.6
C[C@H](CO)N1C[C@H](C)[C@@H](CN(C)C)Oc2ccc(NC(=O)Nc3ccc4c(c3)OCO4)cc2C1=O	i	·
Cc1cc(S(=O)(=O)NCC(=O)O)ccc1F	i	0.1
C[C@H]1CN([C@@H](C)CO)C(=O)c2cccc(NC(=O)c3cnccn3)c2O[C@@H]1CN(C)C(=O)Nc1ccccc1	+	·
SMILES	ID4 binder	STK33 inh
O=C(O)COc1c(-c2ccccc2)oc2ccccc2c1=O	i	2.6
CC(=O)c1cccc(NC(=O)CSc2nc(-c3ccccc3)c(-c3ccccc3)o2)c1	i	11.6
O=C(CSc1nnc(-c2ccco2)n1-c1ccccc1)c1ccc2c(c1)OCCO2	i	1.3
CNC[C@@H]1OCCCC[C@@H](C)Oc2ccc(NS(=O)(=O)c3cccs3)cc2C(=O)N([C@@H](C)CO)C[C@H]1C	+	·
CNC[C@@H]1Oc2ncc(C#Cc3ccc(OC)c(OC)c3)cc2C(=O)N([C@H](C)CO)C[C@@H]1C	+	-1.1
CNC[C@H]1Oc2ccc(NC(=O)Nc3ccc4c(c3)OCO4)cc2C(=O)N([C@@H](C)CO)C[C@@H]1C	i	5.1
Cc1cc(C)c2c(=O)[nH]c(SCC(=O)N3CCOCC3)nc2n1	+	-1.6
CCC(=O)N(C)C[C@@H]1Oc2cc(C#CC3CC3)ccc2S(=O)(=O)N([C@@H](C)CO)C[C@H]1C	+	·
Cc1cc(CNC(=O)c2cc(-c3ccccc3)nc3ccccc23)nn1C	i	-3.4
